In the library only some 3.5% were active in any assay of this set; here they are far more common.
M1 PAM – human CHRM1 positive allosteric modulation; P11229; activation, % at 3 µM; AID 588819; CHO-K1 hM1, Fluo-8 calcium fluorescence, ACh EC20; 0% = ACh EC20, 100% = maximal ACh; 360,000 compounds, 0.088% hits; in the data active = activation above about 19%, passing the limit was not always enough
Target sequence (P11229 whole entry, looked up): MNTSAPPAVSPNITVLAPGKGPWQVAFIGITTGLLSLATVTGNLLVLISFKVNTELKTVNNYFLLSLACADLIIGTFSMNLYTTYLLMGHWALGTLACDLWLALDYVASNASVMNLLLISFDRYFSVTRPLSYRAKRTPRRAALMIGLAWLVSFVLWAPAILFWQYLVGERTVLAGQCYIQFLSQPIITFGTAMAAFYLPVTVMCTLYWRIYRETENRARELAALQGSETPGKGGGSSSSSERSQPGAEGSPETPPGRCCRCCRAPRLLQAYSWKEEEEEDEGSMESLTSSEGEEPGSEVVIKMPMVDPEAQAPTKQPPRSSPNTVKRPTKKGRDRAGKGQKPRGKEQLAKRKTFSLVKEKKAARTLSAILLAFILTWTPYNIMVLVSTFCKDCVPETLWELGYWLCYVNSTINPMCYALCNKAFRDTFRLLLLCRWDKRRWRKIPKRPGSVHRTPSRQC
CHRM1 antagonist – antagonists of human M1 muscarinic receptor. inhibition, % at 3 µM. 360,000 compounds, 1.3% hits. P11229. CHO-K1 hM1, Fluo-8 calcium fluorescence, ACh EC80 antagonist. AID 588852;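 active = percent inhibition above its own plate's cutoff, namely the mean of that plate's compound wells plus 3 SD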;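 also: peak over basal fluorescence ratio during 140 s after agonist addition; 0% = ACh EC80 plus DMSO and 100% = DMSO alone without agonist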
SKN-1 inh – inhibitors of C. elegans SKN-1 | 360,000 compounds, 0.49% hits | C. elegans VP596 Pgst-4::GFP/RFP ratio, acrylamide-induced, 24 h | inhibition, % at 21.8 µM;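 active = interference check ratio from 0.5 to 1.5 plus GFP to RFP signal ratio inhibition reaching or exceeding a fixed threshold, cut at about 30% in these data, passing the limit was not always enough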
Myeloid diff MLP – myeloid differentiation induction. ER-HoxA9 myeloid progenitors, lysozyme-GFP differentiation, flow cytometry. calls only at 10 µM. 360,000 compounds, 1% hits;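 active = normalized GFP-positive differentiation at or above the plate's own cutoff, the solvent-only control mean plus 3 SD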;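 also: cells exposed to compound for four days before flow analysis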
ATG4B inh – ATG4B (human) cysteine protease inhibition. ATG4B cleavage of LC3-PLA2, NBD-HPC fluorescence, 1 h. AID 504462. inhibition, % at 8.33 µM. Q9Y4P1. 340,000 compounds, 0.51% hits; in the data active = inhibition above about 40%
CHRM1 agonist – activates human CHRM1 receptor; P11229; CHO-K1 hM1, Fluo-8 calcium fluorescence, agonist mode; 0% DMSO, 100% acetylcholine EC100; activation, % at 3 µM; 360,000 compounds, 0.33% hits; AID 588814;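 active = activation above the run's mean compound activation plus 3 SD, cut at about 16% in these data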;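 also: peak over basal fluorescence ratio within a 140 s kinetic read after compound addition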
Numbers without * were called inactive.

Screening CCN(CC)CCOC(=O)C(c1ccccc1)c1ccccc1 returned M1 PAM -25, CHRM1 antagonist 96*, SKN-1 inh 4, Myeloid diff MLP inactive, ATG4B inh -3 and CHRM1 agonist -5.
For Cc1cccc(CSc2ncnc3ccccc23)c1 the results were M1 PAM 11, CHRM1 antagonist -4, SKN-1 inh 4, Myeloid diff MLP inactive, ATG4B inh -3 and CHRM1 agonist 5.
CN(C)CC(O)COC(c1ccc(Cl)cc1)c1ccc(Cl)cc1 (stereo not given) was read as M1 PAM -21, CHRM1 antagonist 41*, SKN-1 inh 8, Myeloid diff MLP inactive, ATG4B inh -3 and CHRM1 agonist -6.
`N#C/C(=C/c1ccc(N2CCCCC2)o1)C(=O)Nc1ccc(Cl)cc1` gave M1 PAM -32, CHRM1 antagonist 68*, SKN-1 inh 35, Myeloid diff MLP active, ATG4B inh 8 and CHRM1 agonist 102*.
CCCS(=O)(=O)NC(=O)C1(C)CCCN(C(=O)CCc2cccs2)C1 (stereo not given) was read as M1 PAM 3, CHRM1 antagonist -10, SKN-1 inh 14, Myeloid diff MLP inactive and CHRM1 agonist -3.
Screening CCCCCOc1ccc(C(=O)CCC(=O)N2CCCC2)cc1 returned M1 PAM -19, CHRM1 antagonist 22*, SKN-1 inh 4, Myeloid diff MLP inactive, ATG4B inh -7 and CHRM1 agonist -11.
`CC[C@]12C(=O)N(C)C[C@H]([C@@H]3C(=O)N(Cc4ccccc4)C(=O)[C@@H]31)N2C(=O)c1ccccc1` gave M1 PAM -1, CHRM1 antagonist 1, SKN-1 inh 9, Myeloid diff MLP active, ATG4B inh 0 and CHRM1 agonist -3.
For c1ccc(Cn2c(-c3ccccc3)c[n+]3c2SCCC3)cc1 the results were M1 PAM -25, CHRM1 antagonist 98*, SKN-1 inh 9, Myeloid diff MLP inactive, ATG4B inh 8 and CHRM1 agonist -9.
For CCOC(=O)c1cn(-c2ccc([N+](=O)[O-])cc2)c2cc(Cl)c([N+](=O)[O-])cc2c1=O the results were M1 PAM 6, CHRM1 antagonist 0, SKN-1 inh 0, Myeloid diff MLP active, ATG4B inh 1 and CHRM1 agonist 0.
CC(CC(=O)N(C)c1c(N)n(Cc2ccccc2)c(=O)[nH]c1=O)c1ccccc1 (stereo not given) was read as M1 PAM -10, CHRM1 antagonist 28*, SKN-1 inh -20, Myeloid diff MLP inactive, ATG4B inh 2 and CHRM1 agonist -1.
`Cc1cccc2sc(N(CCCN(C)C)C(=O)c3cc4ccccc4oc3=O)nc12` gave M1 PAM -8, CHRM1 antagonist 8, SKN-1 inh 8, Myeloid diff MLP inactive, ATG4B inh -3 and CHRM1 agonist -8.
C=CCSc1nc2sc(C)c(C)c2c(=O)n1CC=C was read as M1 PAM 10, CHRM1 antagonist -14, SKN-1 inh 11, Myeloid diff MLP inactive, ATG4B inh 30 and CHRM1 agonist -3.
Screening CC(C)(C)OC(=O)NCc1ccc(CNC(=O)c2[nH]cnc2C(=O)NC2CCN(C(=O)OC(C)(C)C)CC2)cc1 returned M1 PAM -19, CHRM1 antagonist 34*, SKN-1 inh 0, Myeloid diff MLP inactive, ATG4B inh -14 and CHRM1 agonist 4.
`Cc1ccc(Cl)c(N/C=C/C(=O)c2ccccc2)c1` gave M1 PAM 5, CHRM1 antagonist -10, SKN-1 inh 51*, Myeloid diff MLP inactive, ATG4B inh -4 and CHRM1 agonist -5.
For CC(/C=N/n1cnnc1)=C\c1ccccc1 the results were M1 PAM 8, CHRM1 antagonist -13, SKN-1 inh -12, Myeloid diff MLP inactive, ATG4B inh -15 and CHRM1 agonist 9.
`CCCNCC(=O)Nc1sc2c(c1C(=O)Nc1c(C)n(C)n(-c3ccccc3)c1=O)CCCC2` gave M1 PAM 10, CHRM1 antagonist -16, SKN-1 inh 17, Myeloid diff MLP inactive and CHRM1 agonist -7.
Screening CC(=O)c1ccc(NS(=O)(=O)c2ccc3c(c2)CCC(=O)N3)cc1 returned M1 PAM 4, CHRM1 antagonist -4, SKN-1 inh 6, Myeloid diff MLP inactive, ATG4B inh -3 and CHRM1 agonist -4.
COCCN=C1N[C@@H](c2ccc(Br)cc2)C(C(=O)OC)=C(C)N1Cc1ccccc1 was read as M1 PAM 10, CHRM1 antagonist -7, SKN-1 inh 2, Myeloid diff MLP active, ATG4B inh -2 and CHRM1 agonist -2.
Screening CCOC(=O)C1CCCN(C(=O)Cc2c(C(=O)O)[nH]c3ccccc23)C1 (stereo not given) returned M1 PAM -29, CHRM1 antagonist 64*, SKN-1 inh -14, Myeloid diff MLP inactive, ATG4B inh -5 and CHRM1 agonist 73*.
Screening COc1ccc(C(=O)N=c2sccn2C)cc1 returned M1 PAM 8, CHRM1 antagonist -4, SKN-1 inh 16, Myeloid diff MLP inactive, ATG4B inh 4 and CHRM1 agonist -4.
Cc1cc(OCC(=O)Nc2ccc(N3CCN(C(=O)c4ccco4)CC3)cc2)cc(C)c1Cl was read as M1 PAM -7, CHRM1 antagonist 5, SKN-1 inh 0, ATG4B inh 12 and CHRM1 agonist -1.
Screening COc1ncnc2c1ncn2CCCN1CCN(Cc2cccc3ccccc23)CC1 returned M1 PAM -7, CHRM1 antagonist -2, SKN-1 inh 3, Myeloid diff MLP inactive and CHRM1 agonist -5.
`O=C(/C=C/c1cccs1)N1CCc2ccccc21` gave M1 PAM 8, CHRM1 antagonist -10, SKN-1 inh 35*, Myeloid diff MLP inactive, ATG4B inh 4 and CHRM1 agonist -8.
CCOC(=O)/C(=C\C=C1/Sc2cc(OCC)c(OCC)cc2N1CC)C(C)=O was read as M1 PAM -15, CHRM1 antagonist 24, SKN-1 inh 5, Myeloid diff MLP active, ATG4B inh -53 and CHRM1 agonist 44*.
For Cc1cccc[n+]1CC(=O)/C=C1\N(C)c2ccccc2C1(C)C the results were M1 PAM 0, CHRM1 antagonist 1, SKN-1 inh 51, Myeloid diff MLP inactive, ATG4B inh -3 and CHRM1 agonist -7.
CCC(=O)N(Cc1cc(=O)[nH]c2ccccc12)c1ccccc1 was read as M1 PAM -22, CHRM1 antagonist 31*, SKN-1 inh -2, Myeloid diff MLP inactive, ATG4B inh 8 and CHRM1 agonist -7.
For CN(C)c1cc[n+](CC(=O)N2c3ccccc3Sc3ccccc32)cc1 the results were M1 PAM -25, CHRM1 antagonist 100*, SKN-1 inh 8, Myeloid diff MLP inactive, ATG4B inh -3 and CHRM1 agonist -8.
Screening COc1ccc(C2C(C#N)=C(SCC(=O)Nc3ccc(C)cc3)NC3=C2C(=O)CC(C)(C)C3)cc1 (stereo not given) returned M1 PAM -15, CHRM1 antagonist 85*, SKN-1 inh -16, Myeloid diff MLP inactive, ATG4B inh 9 and CHRM1 agonist 21*.
For O=C(/C=C/c1ccccc1O)c1ccccc1 the results were M1 PAM 2, CHRM1 antagonist -8, SKN-1 inh 26, Myeloid diff MLP inactive, ATG4B inh 4 and CHRM1 agonist -4.
